TTR transcr act: TTR transcription activators in neuroblastoma reporter cells, primary screen, cell-based, luminescence, SH-SY5Y, TTR promoter Gaussia luciferase; activation, % at 16.7 µM; 100% = recombinant luciferase protein wells; 92,000 tested, 1.3% active;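 active = activation above the mean of all tested compounds plus 3 SD, cut at about 9.5% in these data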;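 also: cells exposed to compounds for one day before reading; 0% = median of all test compound wells on the plate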
TTR inh HuH7: TTR promoter reporter inhibitors in hepatoma cells, counter-screen for TTR transcription activator project, cell-based, luminescence, HuH7 hepatoma; shares compounds with TTR transcr act; HuH7 TTR promoter-Gaussia luciferase reporter; inhibition, % at 16.7 µM; 1,100 tested, 4% active;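 active = average inhibition above the solvent-only control wells' mean plus 3 SD, cut at about 15% in these data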;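 also: 0% = cells with DMSO only and 100% = cells with inhibitor control FD; inhibitors lower well luminescence so higher value means more inhibition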
TTR act confirm: TTR transcription activators, retest, confirmation, cell-based, luminescence, SH-SY5Y, triplicate. shares compounds with TTR transcr act. SHSY5Y TTR promoter Gaussia luciferase; 100% = purified Lucia enzyme wells, no cells. activation, % at 16.7 µM. 1,100 tested, under 10 active. AID 1117280, 2014;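 active = mean activation above a set limit taken from the earlier primary screen, cut at about 11% in these data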;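 also: 0% = DMSO-treated cells and 100% = recombinant Lucia luciferase without cells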
* hit, by the source's call. This excerpt belongs to a sample that is enriched for hits.

SMILES | TTR transcr act | others
COc1ccc(CCn2c(=S)[nH]c3cc(C(=O)N4CCOCC4)ccc3c2=O)cc1OC | -0.8
COc1cccc(OC)c1NC(=O)OC1CCC12CCC(c1ccccc1)CC2 (centres undefined) | 0.5
COC(=O)[C@@]12C[C@@H](CC(=O)N3CCN(C(=O)c4ccco4)CC3)C(=O)N(Cc3ccccc3)C1=CCC(C)(C)C2 | 1.6
Cc1cc(C)c(C(N)=O)c(Nc2ccc3c(c2)OCCO3)n1 | 10.3* | TTR inh HuH7=-10.8;TTR act confirm=0.0
O=C1/C(=C/c2ccncc2)N=C2CCCCCN12 | 47.2* | TTR inh HuH7=-11.9;TTR act confirm=-0.1
COC(=O)c1cccc(NC(=O)c2cccc([N+](=O)[O-])c2)c1 | -2.3
O=C(Nc1ccc(F)c(C(F)(F)F)c1)Nc1nnc(-c2ccncc2)s1 | -0.6
Cc1ccc(S(=O)(=O)N(C)C)cc1NC(=O)CSc1ccc2c(c1)OCCO2 | 2.2
CS(=O)(=O)N(CC(=O)N/N=C/c1cc([N+](=O)[O-])ccc1Cl)c1ccccc1 | 1.3
C[C@@H]1CN([C@@H](C)CO)C(=O)CCCn2cc(nn2)CO[C@H]1CN(C)C(=O)c1ccc(N2CCN(C)CC2)cc1 | 0.2
O=C(COc1ccccc1)N1CCN(c2ccccc2)CC1 | 1.6
CCN(CC(=O)Nc1ccc(NC(C)=O)cc1)C(=O)c1c(-c2c(F)cccc2Cl)noc1C | 17.0* | TTR inh HuH7=-10.2;TTR act confirm=-0.3
COCCN(C(=S)Nc1c(C)cc(C)cc1C)C(C)c1cccs1 (centres undefined) | -2.9
CC1(c2nnnn2Cc2ccccc2)CCCCC(=O)N1Cc1cccs1 (centres undefined) | -0.6
O=C(NNC(=O)c1cnccn1)c1ccc(Cl)cc1 | -2.3
COc1ccc2c(c1)N=CN1CCc3c([nH]c4ccccc34)C3=NCC[C@@]321 | -0.8
CCOC(=O)c1cnc2cc(-c3ccc(C(C)(C)C)cc3)nn2c1N | -0.5
O=C(NCc1ccco1)c1cc2n(n1)C(C(F)(F)F)CC(c1ccc(Cl)c(Cl)c1)N2 (centres undefined) | -1.0
C=CCN1C(=O)[C@H](CC(=O)NCCCOCCCC)[C@@]2(C(=O)OCC)CCCC=C12 | 0.0
CC(C)CC(COCc1ccc(Cl)cc1)N1CCN(C(=O)c2ccc(Cl)cc2Cl)CCC1=O (centres undefined) | -1.3
CCOC(=O)c1c(C)oc2ccc(O)c(CN3CCCCC3)c12 | 23.4* | TTR inh HuH7=-6.7;TTR act confirm=0.3
COC(=O)c1cc(-c2cccc3ccccc23)c(=O)n2c1CCC2 | -1.0
Cc1cccc(N2CCN(C(=O)N3CCOCC3)CC2)c1C | 0.9
CC(OC(=O)Cc1n[nH]c(=O)c2ccccc12)C(=O)N(C)c1ccccc1 (centres undefined) | 1.7
CCOC(=O)c1cnn(-c2ccccc2)c1NC(=O)CCl | -1.1
SMILES | TTR transcr act | others
O=C(NCCN1C(=O)S/C(=C\c2cccs2)C1=O)c1ccco1 | 0.6
O=S(=O)(N/N=C/c1ccc(OC2CSC2)cc1)c1ccccc1 | 11.6* | TTR inh HuH7=-19.6;TTR act confirm=-0.7
CCN(CC)CCOCCOc1ccccc1F | -0.6
O=C(CCN1CCOCC1)c1ccc(N2CCCCC2)cc1 | 10.0* | TTR inh HuH7=-8.6;TTR act confirm=-0.4
COC(=O)[C@]12C[C@H](CC(=O)N3CCCC3)C(=O)N(Cc3cccc4ccccc34)C1=C[C@H](COCc1ccccc1)O[C@@H]2C | -1.6
CNc1ccc(/C=C(\C#N)C(=O)Nc2ccccn2)cc1[N+](=O)[O-] | 23.0* | TTR inh HuH7=-11.6;TTR act confirm=0.4
O=C(CSc1nnc(CNC(=O)c2c(F)cccc2F)o1)Nc1ccc2c(c1)OCCO2 | 11.0* | TTR inh HuH7=-1.7;TTR act confirm=4.5
CCOCCn1c(CN2CCN(c3ccccc3)CC2)nc2c1c(=O)n(C)c(=O)n2C | 1.8
COc1ccc(OC(F)(F)F)cc1CC1(C)C(=O)Nc2ccc(S(=O)(=O)NC3CCCCC3)cc21 (centres undefined) | -0.8
CCOC(=O)CC1(NC(=O)C2CCC(=O)N(CCc3ccccc3)C2)CCCCC1 (centres undefined) | 13.6* | TTR inh HuH7=-12.2;TTR act confirm=0.6
CC(C)CNC(=O)OCc1cn(Cc2ccc(F)c(F)c2)nn1 | 4.9
COc1ncnc2c1ncn2CCCN(C)Cc1ccco1 | -0.7
NNS(=O)(=O)c1ccc(Cc2ncc(C(F)(F)F)cc2Cl)s1 | 3.2
Cc1cc(N2CCC[C@@H]2C)nc2ccccc12 | 4.3
C#CCNC(=O)C1=C[C@@H](C2CC2)C[C@@H](OCCCCO)O1 | 1.4
CC(C)CC(c1nnnn1C1CCCCC1)N1CCN(c2ncccn2)CC1 (centres undefined) | -1.4
CCOC(=O)Cc1csc(NC(=O)CCC(=O)O)n1 | 1.7
CCOC(=O)c1[nH]c2ccccc2c1NC(=O)NC(C)C | 0.5
CC(=O)c1ccc(NC(=S)N2CCCCCC2)cc1 | 0.6
CC1(C)O[C@@H](CC(=O)O)[C@]23CO[C@H](C(=O)[C@]4(C)C2CC[C@@]2(C)[C@H](c5ccoc5)OC(=O)C5O[C@]524)[C@@H]13 (some centres undefined) | 21.9* | TTR inh HuH7=-1.5;TTR act confirm=0.5
CC1=C2NC(N)=[N+](Cc3ccc4c(c3)OCO4)CC2NOC1 (centres undefined) | 0.7
CC1CCC2(CC1)CCC2NCc1ccc(Br)cc1 (centres undefined) | 1.6
CCOC(=O)N1CCN(C(=O)C[C@H]2C[C@@]3(C(=O)OC)C(=C[C@H](COCc4ccccc4)O[C@@H]3C)N(Cc3ccccc3)C2=O)CC1 | 1.1
Cn1cnc(Sc2ncnc3nc[nH]c23)c1[N+](=O)[O-] | 37.9* | TTR inh HuH7=0.2;TTR act confirm=-0.5
O=C1CN(S(=O)(=O)c2cccc(Br)c2)CCN1 | 13.9* | TTR inh HuH7=-10.5;TTR act confirm=0.1
SMILES | TTR transcr act | others
CCC(C)Sc1ccc([C@H]2N[C@@](CC(C)C)(C(=O)OC)[C@H]3C(=O)N(CC)C(=O)[C@@H]23)cc1 (some centres undefined) | 2.7
O=C(N/N=C/C=C\c1ccco1)c1ccccn1 | -0.6
O=C(c1cccc(C(F)(F)F)c1)N1CCC(=O)N(C(CO)Cc2ccccc2)CC1 (centres undefined) | 1.2
COc1ccc(-c2noc(CCC(=O)N3CCN(c4ccccc4)CC3)n2)cc1 | 2.4
O=C(NC1CCCCN(Cc2ccc(Cl)cc2)C1=O)C(c1ccccc1)c1ccccc1 (centres undefined) | 0.1
CC(C)C(C)(C#N)NC(=O)CSc1ncnc2sc(-c3ccccc3)cc12 (centres undefined) | -1.4
c1ccc(CCc2nc3ccccc3[nH]2)cc1 | 1.0
CCN(c1ccccc1)S(=O)(=O)c1cccc(C(=O)NCC(c2ccc(F)cc2)N2CCOCC2)c1 (centres undefined) | -2.0
COc1ccc(C(=O)NCCCn2cccn2)cc1OC1CCN(C(C)=O)CC1 | 0.0
Cc1ccc(N(C(=O)c2snc(C(N)=O)c2N)C(C(=O)NC2CCCC2)c2ccco2)cc1 (centres undefined) | -3.1
CCOC(=O)CSc1nnc(-c2ccc(OC)cc2)n1CC | -0.9
O=C(CCN1CCOCC1)Nc1cc(C(=O)Nc2ccccc2F)ccc1N1CC2CC(C1)c1cccc(=O)n1C2 (centres undefined) | 0.5
COc1ccc(-c2c(C(=O)c3ccccc3)[nH]c(N)c2C(=O)c2c[nH]c3ccccc23)cc1OC | 0.9
Cc1cc(N2CCOCC2)nc(-c2ccc([N+](=O)[O-])cc2)n1 | -0.8
CCOC(=O)C1(C)CCN1C(=O)c1cc(OC)ccc1Br (centres undefined) | -0.3
CCOc1ccccc1NC(=O)CN(C)S(=O)(=O)c1ccc2[nH]c(=O)oc2c1 | 12.4* | TTR inh HuH7=-20.9;TTR act confirm=-0.1
